Screens from PubChem BioAssay.
In the library only some 31% were active in any assay of this set; here they are far more common.
PLAP activator = human PLAP activation; P05187; purified PLAP enzyme, luminescent substrate read-out; hits give high values; activation fold at 20 µM; hit rate 1.2% among 96,000; AID 696; in the data active = activation fold above about 2
CYP2C9 act = increases human cytochrome P450 2C9 activity; P11712; recombinant CYP2C9, luciferin-H conversion, luminescence; hits give high values; factor 1 = untreated enzyme, 0 = blocked; activation factor at 5 µM; hit rate 1.4% among 96,000; AID 1024;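 active = activation factor of 2 or more for CYP2C9 at a 5 µM dose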;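 note: 0 = sulfaphenazole-blocked wells and 1 = vehicle-only wells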
CYP2C19 activ = increases human CYP2C19 enzyme activity; P33261; recombinant CYP2C19, luciferin-H EGE luminescence; hits give high values; 0 = fully inhibited enzyme, 1 = untreated enzyme; activation factor at 5 µM; 96,000 tested, under 10 active; AID 1025;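 active = activation factor of at least 2 at 5 µM in the primary screen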;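 note: 0 = wells with 2.5 mM tranylcypromine and 1 = vehicle-only wells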
Target sequence (P33261 whole entry, looked up): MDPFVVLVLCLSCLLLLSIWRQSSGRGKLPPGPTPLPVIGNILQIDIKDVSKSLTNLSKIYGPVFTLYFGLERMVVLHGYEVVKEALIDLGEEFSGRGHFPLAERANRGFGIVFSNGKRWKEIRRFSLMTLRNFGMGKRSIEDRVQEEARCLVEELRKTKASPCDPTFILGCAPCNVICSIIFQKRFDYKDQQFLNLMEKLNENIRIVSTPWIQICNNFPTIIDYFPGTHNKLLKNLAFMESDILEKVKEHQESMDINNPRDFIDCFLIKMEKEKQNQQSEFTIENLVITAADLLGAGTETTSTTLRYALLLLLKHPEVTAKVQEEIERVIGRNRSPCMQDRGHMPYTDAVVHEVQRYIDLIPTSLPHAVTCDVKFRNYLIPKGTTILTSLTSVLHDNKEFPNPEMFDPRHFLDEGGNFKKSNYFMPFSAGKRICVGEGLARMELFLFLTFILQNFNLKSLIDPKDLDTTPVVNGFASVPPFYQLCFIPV
CYP2C9 inhib = inhibitors of human CYP2C9; P11712; CYP2C9 Supersomes, luciferin-H conversion, luminescence; inhibition, % at 5 µM; hit rate 20% among 96,000;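 active = blocking of liver enzyme CYP2C9 beyond about 50% at 5 µM, limit read from the data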
CYP2C19 inhib = inhibitors of human CYP2C19; hit rate 21% among 96,000; inhibition, % at 5 µM; CYP2C19 Supersomes, luciferin-H EGE luminescence, 30 min; AID 778;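 active = CYP2C19 inhibition above a set limit at 5 µM in the primary screen, cut at about 50% in these data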;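 note: plate controls were negative control wells for no effect and 2.5 mM tranylcypromine positive control for full effect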
Active calls of the source: *.

SMILES	PLAP activator	CYP2C9 act	CYP2C19 activ	CYP2C9 inhib	CYP2C19 inhib
CCOc1ccc(NS(=O)(=O)c2ccc(N)cc2)cc1	0.9	0.3	0.5	70*	54*
Cc1ccc(SCCNC(=O)c2ccccc2C)cc1	0.9	0.1	0.1	89*	90*
COC(=O)c1sc(NC(=O)CC(C)C)c(C(=O)OC)c1C	1.2	0.7	0.4	26	59*
CCOC(=O)c1[nH]c2ccc(C)cc2c1N=CN(CC)CC	1.1	1	1	-2	1
Cc1ccccc1C(=O)NC(=S)Nc1ccccc1C(F)(F)F	1.1	1.1	0.9	-8	8
O=C(c1cccs1)N1CCc2ccccc21	0.8	1	0.9	-4	15
CCCCNC(=O)CSc1nnc(NC(C)=O)s1	0.9	0.9	0.9	5	12
Cc1ccc2cc(C(c3nnnn3C3CCCC3)N(Cc3cccnc3)Cc3ccco3)c(=O)[nH]c2c1 (configuration not stated)	1.6	0.3	0.1	74*	92*
CC1(C)Cc2c(c(N3CCOCC3)nc3sc4c(NCc5ccco5)nnnc4c23)CS1	1.5	0.1	0.4	93*	61*
CC(=O)Nc1n[nH]c(S(=O)(=O)Cc2ccc(Cl)cc2Cl)n1	1.1	1.2	1	-22	4
Cc1ccc(Cn2nnc3c(=O)n(Cc4cccc(C)c4)cnc32)cc1	0.9	2.1*	0.7	-106	34
Cn1c(CN2CCOCC2)nnc1SCC(=O)NCCc1ccccc1	1.1	1.4	1.1	-36	-8
O=C(CSc1ncn[nH]1)OCN1C(=O)c2ccccc2C1=O	1.2	1.2	1.1	-19	-10
COc1ccc(OCC(=O)Nc2cccc(-c3nc4ccccc4o3)c2)cc1	1.1	0.7	0.6	34	38
N#Cc1nc(COc2ccc(Cl)cc2)oc1N1CCCCCC1	0.9	0	0.1	97*	89*
CN1CCN(C(=O)c2ccc(N(Cc3ccccc3Cl)S(C)(=O)=O)cc2)CC1	1.5	0.8	0.9	22	12
Cc1cc2nnc(SCCCCN3C(=O)c4ccccc4C3=O)n2c2ccccc12	1.2	2.9*	0.5	-194	45
Cc1ccc(/C=N\NC(=O)c2csnn2)cc1	1.1	1	0.6	-3	36
CC(/C=N/NC(=O)c1ccncc1)=C\c1ccccc1	1	0.2	0.2	79*	81*
Cc1cccc(-n2cnc(C(=O)N/N=C\c3ccc(Br)cc3)c2)n1	1.5	1.2	0.9	-24	14
CCN(C(=O)c1cc2cc(OC)ccc2oc1=O)c1cccc(C)c1	1.1	0.5	0.4	51*	56*
CC(=O)Nc1ccc(NC(=O)CC2Nc3cccc4cccc(c34)NC2=O)cc1 (configuration not stated)	1	0.4	1	63*	0
COc1ccc(NC(=O)c2ccco2)c(NC(=O)Cc2cccs2)c1	0.7	0.6	0.6	41	40
CCOC(=O)c1[nH]c2ccc(C)cc2c1NC(=O)CN1CCCCC1	1	0.7	0.4	30	60*
CN1CCN(c2nc3c(c(=O)[nH]c(=O)n3C)n2CCSc2ncccn2)CC1	1	0.9	1	9	-4
SMILES	PLAP activator	CYP2C9 act	CYP2C19 activ	CYP2C9 inhib	CYP2C19 inhib
O=C(COC(=O)c1ccc(S(=O)(=O)Nc2ccccc2)cc1)NCCN1C(=O)CSC1=O	1.3	0.2	0.4	81*	62*
COCC(=O)N1CCCc2ccccc21	1	1	1	1	3
CCC1=C/C(=C/N(C)c2ccccc2)C(=O)S1	1.2	0.9	0.9	13	9
Cc1c(C(=O)NCc2ccccn2)sc2nc(-c3ccc(F)cc3)cn12	0.8	0.4	1	63*	-2
CC12C(=O)N(Cc3ccccc3)C(=O)C1C1C=CC2C1 (configuration not stated)	0.9	0.8	0.1	20	89*
COc1cc(OC)cc(C(=O)Nn2cc(C(=O)N3CCN(C)CC3)c3ccccc3c2=O)c1	0.9	0.4	0.9	58*	11
CCN(CC)CCn1c2ccccc2c2cnc(N)c(C#N)c21	1.1	1	1	-3	-5
CCn1c(CSc2nc3ccccc3s2)n[nH]c1=S	1.7	0.6	0.3	39	73*
Cc1ccc(S(=O)(=O)N2CC(=NO)C2)cc1	0.9	1.3	0.8	-28	25
COc1ccc(CN2CCN(C(=O)c3cccs3)CC2)cc1	1.1	0.9	0.4	10	58*
CCN(c1cccc(C)c1)S(=O)(=O)c1ccc2[nH]c(=O)c(=O)[nH]c2c1	1.5	0.3	0.7	69*	32
CC1(C)CC(NC(=O)COc2ccc3ccccc3c2)CC(C)(C)N1	0.9	0.8	0.9	18	14
CCCCn1c(=N)n(CC(O)COc2ccc(C)cc2)c2ccccc21 (configuration not stated)	1.8	1	0.5	4	52*
Cc1ccc(SC(C)c2nc(-c3ccncc3)no2)cc1 (configuration not stated)	1.4	0	0	96*	100*
CCOc1ccc(S(=O)(=O)Nc2ccccc2C(=O)NCc2ccco2)cc1	1.6	0.3	0	70*	100*
CCCc1cc(=O)oc2cc(C)cc(O)c12	1	1.3	0.7	-31	25
CCOC(=O)C(C)S(=O)(=O)c1ccc(C(F)(F)F)cn1 (configuration not stated)	1	1	0.5	1	54*
Cc1cccc(N(CC(O)CON=C2c3ccccc3-c3ccccc32)S(C)(=O)=O)c1 (configuration not stated)	1.7	0	0	99*	98*
COc1ccccc1-c1noc(-c2ccco2)n1	1	1.1	0.5	-5	50
COC(=O)c1ccc(C(=O)OC)c(NC(=O)CSc2ccccn2)c1	0.8	0.5	0.5	47	48
CCOc1cc(C=O)ccc1OCCSc1ccc(Cl)cc1	1.2	0.2	0.7	81*	28
CC1(C)CC(=O)C2=C(C1)N(CC1CCCO1)C(=O)C2(NC(=O)c1cccnc1)C(F)(F)F (configuration not stated)	1.5	0.9	1	12	-3
Cc1cccnc1NC(=O)c1ccc2nc(N)sc2c1	1	0.8	0.9	22	6
